According to PubChem BioAssay (NCATS):
Results filed as inconclusive are left out. Calls of active or inactive are those of the source. Unless noted, calls come from the whole dose curve; as a rule, active = well fitted curve in either direction with a large enough effect (not every such curve was filed as active); inconclusive = small, poorly fitted or top-dose-only effect, or another doubt; inactive = flat fitted curve, though single readings scatter.

Tests used:
[1] = target: Lysosomal acid glucosylceramidase (Homo sapiens) (UniProt P04062); test: Glucocerebrosidase-p2 (AID 348; in the data active = potency below about 10 µM; note: potency is the fitted concentration of half-maximal effect); settings: purified GBA, blue fluorogenic substrate, 40 min
How it was run: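 Normal human glucocerebrosidase (0.2 nM) with blue fluorogenic substrate (80 uM final) in citrate/phosphate pH 5.9 with 10mM sodium taurocholate, 0.01% tween-20; 40 min RT, NaOH/glycine stop; fluorescence Ex 365/Em 440; AC50 from a titration from 0.6 nM upwards.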

[2] = NFAT Signaling Pathway (AID 444); settings: Jurkat NFAT-bla M1, carbachol, beta-lactamase ratio, 5 h; at 7.69 µM (top of the series) unless noted;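 note: carbachol stimulus at about its EC50 of 1 µM final; % is set by controls: 0 for no effect and ±100 for the full control effect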
How it was run: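 Read-out: CCF4 FRET ratio (460 nm/530 nm) after 1 h RT dye loading, used for %activity and AC50 from titration series. Cells: Jurkat NFAT-β-lactamase/M1 line, treated with compound plus 1 uM carbachol for 5 h, 37 °C.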

[3] = Stat Signaling Pathway (AID 446); settings: ME-180 SIE beta-lactamase reporter, IL-6 stimulated, 5 h; at 7.69 µM (top of the series) unless noted;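 note: ME-180 cervical cancer cells given 40 pM IL-6 alongside compound; SIE-controlled beta-lactamase reporter measured as 460/530 nm FRET emission ratio; % is set by controls: 0 for no effect and ±100 for the full control effect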
How it was run: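 FRET read-out (405 nm excitation, 460/530 nm emission) of a beta-lactamase reporter under a STAT-inducible element in ME-180 cervical carcinoma cells. Cells with compound receive 40 pM IL-6 for 5 h. Values are normalised to AC90 stimulation and AC90 JAK-inhibitor controls.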

[4] = target: Glucocorticoid receptor (Homo sapiens) (UniProt P04150); test: GR-GFP Redistribution (AID 450;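 active = compounds whose dose series gives a full or clear partial fitted curve of increased nuclear translocation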; note: potency is the fitted concentration of half-maximal effect); settings: U2OS GR-GFP nuclear translocation, laser cytometry, 2 h
[5] = target: Glucocorticoid receptor (Homo sapiens) (UniProt P04150); test: GR-EFC Redistribution (AID 451; calls by dose curve; note: potency is the fitted concentration of half-maximal effect); settings: CHO-K1 GR-EFC translocation, beta-gal luminescence, 2 h
How it was run: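 Translocation of GR-ED fusion to nuclear EA restores b-gal, read by luminescence after 1 h room-temperature detection. Engineered CHO-K1 biosensor cells, 1,000/well, exposed 2 h at 37 C to titrations up to 46 uM final.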

[6] = target: Mitogen-activated protein kinase 10 (Mus musculus) (UniProt Q61831); test: JNK3 AlphaScreen Assay (AID 530); settings: JNK3 lysate, c-Jun phosphorylation; series mostly up to 11.4 µM;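 note: kinase came from lysate of stimulated human HepG2 cells; signal reports phosphorylation of biotinylated GST-cJun 1-79 at Ser73 with 10 µM ATP; % is set by controls: 0 for no effect and ±100 for the full control effect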
How it was run: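 qHTS titrations with 15 min compound pre-incubation before adding ATP (10 uM final). Read-out: AlphaScreen of Ser73-phosphorylated biotin-GST-cJun using HepG2 lysate JNK3 activated by IL-1β and TNFα.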

[7] = target: Cytochrome P450 3A4 (Homo sapiens) (UniProt P08684); test: qHTS Assay for Activators of Cytochrome P450 3A4 (AID 885; active = well fitted curve in the direction sought with a large enough effect; an effect the other way counts as inactive or inconclusive; note: nearly all actives have a fitted effect of over 65% in size); settings: recombinant CYP3A4, Luciferin-PPXE luminescence, 60 min; series mostly up to 11.4 µM
How it was run: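 Luminescent readout of luciferin formed from 25 uM Luciferin-PPXE (KM level) by 20 nM CYP3A4 in 200 mM KPO4, with 60 min NADPH-driven reaction at room temperature after 10 min compound exposure. Ketoconazole (57 uM) defined 100% inhibition.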

[8] = target: Cytochrome P450 2D6 (Homo sapiens) (UniProt P10635); test: qHTS Assay for Inhibitors and Substrates of Cytochrome P450 2D6 (AID 891; active = well fitted curve in the direction sought with a large enough effect; an effect the other way counts as inactive or inconclusive; note: potency is the fitted concentration of half-maximal effect; nearly all actives have a fitted effect of over 60% in size); settings: recombinant CYP2D6, luciferin-ME EGE luminescence; series mostly up to 11.4 µM
How it was run: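 Luminescent read-out of luciferin formed by 5 nM human CYP2D6 demethylating 30 uM Luciferin-ME EGE (Km level) over 60 min at room temperature after NADPH regeneration addition. Data normalized to full inhibition by 1.43 uM quinidine.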

[9] = target: Cytochrome P450 1A2 (Homo sapiens) (UniProt P05177); test: p450-cyp1a2 (AID 410; calls by dose curve; note: potency is the fitted concentration of half-maximal effect;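 for activity change, negative = inhibition: -100% = full effect of reference inhibitor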); settings: recombinant CYP1A2, luciferin-ME demethylation, luminescence; series mostly up to 11.4 µM
How it was run: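 Luminescent demethylation readout: Luciferin-ME (100uM, equal to Km) turned over by 20nM CYP1A2 for 60 min at room temperature after NADPH regeneration addition, following 10 min compound preincubation. Normalization used 57 uM furafylline as full inhibition.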

[10] = target: 3',5'-cyclic-AMP phosphodiesterase 4B (Homo sapiens) (UniProt Q07343); test: qHTS Assay for Inhibitors of PDE-IV (AID 607; active = well fitted activation curve with a large enough effect in the main read-out, with a control signal flat, not every such curve was filed as active; note: % of control where 0% means no effect); settings: HEK293 ACTOne CNG channel cells, membrane potential fluorescence; series mostly up to 22.9 µM
How it was run: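 Cell-based read-out of cAMP via a modified cyclic nucleotide-gated channel and membrane potential dye (535/590 nm) in HEK293 cells expressing PDE4 endogenously. Compounds tested up to 22.9 uM final; 100 uM RO 20-1724 reference.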

[11] = target: Cytochrome P450 2C19 (Homo sapiens) (UniProt P33261); test: qHTS Assay for Inhibitors and Substrates of Cytochrome P450 2C19 (AID 899; active = well fitted curve in the direction sought with a large enough effect; an effect the other way counts as inactive or inconclusive; note: nearly all actives have a fitted effect of over 60% in size; note: potency is the fitted concentration of half-maximal effect; for activity, negative = inhibition: % is set by controls: 0 for no effect and ±100 for the full control effect); settings: recombinant CYP2C19, luciferin-H EGE luminescence; series mostly up to 11.4 µM
How it was run: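 5nM enzyme + 10uM Luciferin-H EGE (=KM), 50mM KPO4; cpd pin-transferred, 10 min 37C; NADPH regen, 60 min 37C; stopped w/ luciferin detection reagent, 20 min; luminescence. Normalized to 57uM ketoconazole (AC100).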

[12] = qHTS Assay for Identification of Small Molecule Agonists for Hypoxia Response Element Signaling Pathway (AID 914; active = well fitted activation curve with a large enough effect in the signal ratio, with a control signal flat, not every such curve was filed as active; the % refers to the signal ratio; note: potency is the fitted concentration of half-maximal effect; for activation: % of control where 0% means no effect); settings: ME-180 (cervical carcinoma) HRE-bla reporter, beta-lactamase ratio, CoCl2, 17 h; activation: active compounds read high
How it was run: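 qHTS titration; ME-180 HRE-bla cells; EC50 CoCl2 co-treatment, 17 h at 37 degrees Celsius; CCF4 dye, ex 405nm, em 460nm and 530nm; %Activity from ratio; AC50.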

[13] = target: Cytochrome P450 2C9 (Homo sapiens) (UniProt P11712); test: qHTS Assay for Inhibitors and Substrates of Cytochrome P450 2C9 (AID 883; active = well fitted curve in the direction sought with a large enough effect; an effect the other way counts as inactive or inconclusive; note: potency is the fitted concentration of half-maximal effect; nearly all actives have a fitted effect of over 60% in size); settings: recombinant CYP2C9, luciferin-H luminescence, 60 min; series mostly up to 11.4 µM
How it was run: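 Inhibition of CYP2C9 is scored as loss of luminescence, with 57uM sulphaphenazole defining 100% inhibition. Substrate Luciferin-H is used at 100uM, equal to its KM; enzyme at 10nM in 25mM KPO4, 60 min at 37C with NADPH regeneration.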

Chain of Cytochrome P450 2C19 (Homo sapiens) (P33261 whole entry, looked up): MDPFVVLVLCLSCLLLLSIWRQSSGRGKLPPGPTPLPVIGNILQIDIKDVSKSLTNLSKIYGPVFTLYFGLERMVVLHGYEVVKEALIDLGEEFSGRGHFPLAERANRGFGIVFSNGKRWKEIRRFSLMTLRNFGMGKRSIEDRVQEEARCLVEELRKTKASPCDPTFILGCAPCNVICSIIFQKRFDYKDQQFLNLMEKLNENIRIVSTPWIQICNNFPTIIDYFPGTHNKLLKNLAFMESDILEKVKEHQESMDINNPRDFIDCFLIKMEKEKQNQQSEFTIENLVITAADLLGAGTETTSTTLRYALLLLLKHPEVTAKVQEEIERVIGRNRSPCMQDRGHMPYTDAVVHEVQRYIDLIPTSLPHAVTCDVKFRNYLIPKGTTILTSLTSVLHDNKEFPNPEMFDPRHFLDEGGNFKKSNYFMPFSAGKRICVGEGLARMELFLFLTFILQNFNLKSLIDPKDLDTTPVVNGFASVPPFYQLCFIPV
Chain of Cytochrome P450 3A4 (Homo sapiens) (P08684 whole entry, looked up): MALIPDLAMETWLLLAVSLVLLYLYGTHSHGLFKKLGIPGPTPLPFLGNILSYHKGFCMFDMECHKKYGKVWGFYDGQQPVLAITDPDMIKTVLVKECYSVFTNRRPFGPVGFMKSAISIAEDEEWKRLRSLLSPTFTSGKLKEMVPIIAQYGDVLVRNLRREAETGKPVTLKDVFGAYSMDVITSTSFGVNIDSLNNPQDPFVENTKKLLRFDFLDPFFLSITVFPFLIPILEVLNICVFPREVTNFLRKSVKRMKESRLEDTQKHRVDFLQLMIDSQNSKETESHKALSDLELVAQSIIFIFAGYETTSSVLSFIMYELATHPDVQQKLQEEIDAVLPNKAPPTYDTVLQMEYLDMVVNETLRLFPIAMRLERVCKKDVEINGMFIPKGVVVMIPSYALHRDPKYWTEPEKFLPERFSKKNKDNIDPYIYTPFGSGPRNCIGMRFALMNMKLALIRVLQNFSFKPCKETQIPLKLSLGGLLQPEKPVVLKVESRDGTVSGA
Chain of Cytochrome P450 2D6 (Homo sapiens) (P10635 whole entry, looked up): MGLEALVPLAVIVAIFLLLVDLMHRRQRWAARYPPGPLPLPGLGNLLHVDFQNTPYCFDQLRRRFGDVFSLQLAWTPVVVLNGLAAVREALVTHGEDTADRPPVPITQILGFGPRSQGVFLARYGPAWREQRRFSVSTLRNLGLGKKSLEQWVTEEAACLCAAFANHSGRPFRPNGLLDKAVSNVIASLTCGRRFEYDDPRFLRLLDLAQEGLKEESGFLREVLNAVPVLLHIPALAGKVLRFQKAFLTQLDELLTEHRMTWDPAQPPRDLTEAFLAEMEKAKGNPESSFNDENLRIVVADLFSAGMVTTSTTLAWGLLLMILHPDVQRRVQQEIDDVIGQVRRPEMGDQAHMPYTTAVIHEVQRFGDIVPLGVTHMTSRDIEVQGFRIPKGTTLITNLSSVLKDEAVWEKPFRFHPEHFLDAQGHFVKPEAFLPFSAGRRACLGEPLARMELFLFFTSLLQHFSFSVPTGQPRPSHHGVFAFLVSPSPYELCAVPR
Chain of Lysosomal acid glucosylceramidase (Homo sapiens) (P04062 whole entry, looked up): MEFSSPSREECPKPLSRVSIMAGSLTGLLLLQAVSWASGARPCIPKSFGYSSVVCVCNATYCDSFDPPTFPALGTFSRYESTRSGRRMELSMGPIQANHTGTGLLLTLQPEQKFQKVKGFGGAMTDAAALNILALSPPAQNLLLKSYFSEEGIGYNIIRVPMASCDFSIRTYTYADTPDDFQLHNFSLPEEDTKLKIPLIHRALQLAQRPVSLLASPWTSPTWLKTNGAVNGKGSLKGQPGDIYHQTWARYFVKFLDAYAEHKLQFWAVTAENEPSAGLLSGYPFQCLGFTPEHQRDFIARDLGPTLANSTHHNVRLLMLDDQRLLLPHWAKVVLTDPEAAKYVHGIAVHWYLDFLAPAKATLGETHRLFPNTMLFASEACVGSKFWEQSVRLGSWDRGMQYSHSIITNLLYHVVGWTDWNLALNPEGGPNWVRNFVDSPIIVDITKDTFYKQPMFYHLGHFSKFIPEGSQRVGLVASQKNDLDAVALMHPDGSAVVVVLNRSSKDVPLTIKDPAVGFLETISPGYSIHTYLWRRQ
Chain of 3',5'-cyclic-AMP phosphodiesterase 4B (Homo sapiens) (Q07343 whole entry, looked up): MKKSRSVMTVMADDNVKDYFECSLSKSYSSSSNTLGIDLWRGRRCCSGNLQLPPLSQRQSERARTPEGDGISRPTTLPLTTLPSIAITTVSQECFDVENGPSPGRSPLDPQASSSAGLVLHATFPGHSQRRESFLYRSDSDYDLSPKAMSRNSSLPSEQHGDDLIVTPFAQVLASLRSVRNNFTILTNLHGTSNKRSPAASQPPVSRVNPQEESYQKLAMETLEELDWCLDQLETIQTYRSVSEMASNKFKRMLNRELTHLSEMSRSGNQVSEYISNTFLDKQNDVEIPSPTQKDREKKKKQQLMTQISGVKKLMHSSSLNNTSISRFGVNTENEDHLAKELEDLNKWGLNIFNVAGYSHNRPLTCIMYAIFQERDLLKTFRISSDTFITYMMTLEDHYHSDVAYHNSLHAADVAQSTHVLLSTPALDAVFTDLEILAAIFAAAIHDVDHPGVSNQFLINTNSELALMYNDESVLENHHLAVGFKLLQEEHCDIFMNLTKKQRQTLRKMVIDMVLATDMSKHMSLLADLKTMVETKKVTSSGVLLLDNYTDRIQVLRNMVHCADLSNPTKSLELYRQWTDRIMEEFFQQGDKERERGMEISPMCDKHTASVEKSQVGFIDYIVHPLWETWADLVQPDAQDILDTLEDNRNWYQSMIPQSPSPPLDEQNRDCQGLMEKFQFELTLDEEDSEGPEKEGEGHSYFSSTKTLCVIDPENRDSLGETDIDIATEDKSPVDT
Chain of Glucocorticoid receptor (Homo sapiens) (P04150 whole entry, looked up, the tested form may be a part): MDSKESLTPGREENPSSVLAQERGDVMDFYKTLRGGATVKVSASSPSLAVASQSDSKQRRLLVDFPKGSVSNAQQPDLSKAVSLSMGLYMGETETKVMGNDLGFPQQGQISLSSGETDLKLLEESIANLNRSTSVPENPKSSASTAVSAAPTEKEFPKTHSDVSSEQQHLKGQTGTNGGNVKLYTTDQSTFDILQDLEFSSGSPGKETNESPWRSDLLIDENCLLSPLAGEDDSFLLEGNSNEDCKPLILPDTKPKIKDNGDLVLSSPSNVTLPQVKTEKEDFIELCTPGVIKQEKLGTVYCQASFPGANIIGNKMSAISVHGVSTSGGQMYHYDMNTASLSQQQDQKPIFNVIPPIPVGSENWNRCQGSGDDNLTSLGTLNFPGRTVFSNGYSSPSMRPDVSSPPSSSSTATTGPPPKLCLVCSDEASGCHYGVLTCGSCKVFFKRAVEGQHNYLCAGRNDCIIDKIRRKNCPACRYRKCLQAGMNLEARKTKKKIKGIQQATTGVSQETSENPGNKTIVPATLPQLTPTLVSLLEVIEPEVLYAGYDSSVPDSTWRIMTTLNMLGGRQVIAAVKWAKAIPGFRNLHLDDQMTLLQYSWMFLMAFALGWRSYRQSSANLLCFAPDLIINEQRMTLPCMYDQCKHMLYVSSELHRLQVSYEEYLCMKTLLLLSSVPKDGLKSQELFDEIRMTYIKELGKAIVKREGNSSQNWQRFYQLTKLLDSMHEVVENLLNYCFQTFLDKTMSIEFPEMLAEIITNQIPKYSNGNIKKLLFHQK
Chain of Cytochrome P450 1A2 (Homo sapiens) (P05177 whole entry, looked up): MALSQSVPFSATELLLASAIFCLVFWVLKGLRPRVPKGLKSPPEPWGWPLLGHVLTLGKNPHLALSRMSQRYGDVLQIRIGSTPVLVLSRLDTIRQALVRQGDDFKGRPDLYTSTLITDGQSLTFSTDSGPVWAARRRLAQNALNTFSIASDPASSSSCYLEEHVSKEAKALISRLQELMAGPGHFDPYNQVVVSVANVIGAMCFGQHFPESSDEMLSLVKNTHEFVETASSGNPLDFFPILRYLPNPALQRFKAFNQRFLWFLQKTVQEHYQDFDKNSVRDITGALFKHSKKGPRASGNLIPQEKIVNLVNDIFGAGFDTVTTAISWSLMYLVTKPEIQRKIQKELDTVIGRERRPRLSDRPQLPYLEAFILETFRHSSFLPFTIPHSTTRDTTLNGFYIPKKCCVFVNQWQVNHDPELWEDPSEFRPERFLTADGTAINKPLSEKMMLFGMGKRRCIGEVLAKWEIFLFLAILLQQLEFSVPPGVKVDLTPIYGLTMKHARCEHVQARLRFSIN
Chain of Cytochrome P450 2C9 (Homo sapiens) (P11712 whole entry, looked up): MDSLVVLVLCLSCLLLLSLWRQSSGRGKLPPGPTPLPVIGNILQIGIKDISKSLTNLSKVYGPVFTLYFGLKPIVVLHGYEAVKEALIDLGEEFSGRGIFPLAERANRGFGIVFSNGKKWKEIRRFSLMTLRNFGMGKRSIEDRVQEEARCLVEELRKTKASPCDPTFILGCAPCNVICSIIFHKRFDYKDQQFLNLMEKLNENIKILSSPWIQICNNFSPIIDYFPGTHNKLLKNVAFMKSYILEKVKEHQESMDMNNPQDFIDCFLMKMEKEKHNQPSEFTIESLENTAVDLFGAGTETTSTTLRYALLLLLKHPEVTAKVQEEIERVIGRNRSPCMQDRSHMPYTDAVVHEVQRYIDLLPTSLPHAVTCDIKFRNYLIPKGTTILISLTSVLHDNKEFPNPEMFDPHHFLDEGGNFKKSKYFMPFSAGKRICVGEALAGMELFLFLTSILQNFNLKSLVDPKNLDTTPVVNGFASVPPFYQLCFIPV

CCNc1ncc2nc(CCc3ccccc3)c(=O)n(-c3ccc(OC)cc3)c2n1
inactive: Potency [1] > 11.4 µM | activity change, negative = inhibition [2] -12.3% | activity, negative = inhibition [3] -3.89% | Potency [4] > 9.22 µM | Potency [5] > 46 µM | Potency [6] | Potency [7]
active: Potency [8] 0.251 µM

C[C@H]1CC(C)(C)C[C@@](OCCN2CCCCC2)(c2ccccc2)C1
active: Potency [8] 0.631 µM
inactive: Potency [1] > 11.4 µM | Potency [9] | activity, negative = inhibition [3] 7.87% | Potency [4] > 46 µM | Potency [5] > 9.22 µM | Potency [6] | Potency [7]

Cc1cccc(Cl)c1NC[C@H](O)CN1CCN(C)CC1
inactive: Potency [1] > 11.4 µM | activity change, negative = inhibition [2] -10.1% | activity, negative = inhibition [3] 6.35% | Potency [4] > 46 µM | Potency [5] > 9.22 µM | Potency [6] | Potency [10]

COc1cccc(Nc2ncc3nc(CCc4ccccc4)c(=O)n(C[C@H]4CCCO4)c3n2)c1
inactive: Potency [1] > 11.4 µM | activity change, negative = inhibition [2] -6.15% | activity, negative = inhibition [3] -12.8% | Potency [4] > 9.22 µM | Potency [5] > 46 µM | Potency [6]

CSc1ccc2c(c1)N(CCCN(C)C)c1ccccc1S2
inactive: Potency [1] > 11.4 µM | activity, negative = inhibition [3] 2.23% | Potency [5] > 9.22 µM | Potency [6] | Potency [10]
active: Potency [9] 1.26 µM | Potency [8] 0.501 µM

O=[N+]([O-])c1ccc(S(=O)(=O)Cc2ccccc2)c([N+](=O)[O-])c1
active: activity change, negative = inhibition [2] -88.3%
inactive: Potency [1] > 11.4 µM | Potency [5] > 9.22 µM | Potency [6]

COc1ccc(-c2csc3c2[N+]2=CCC=C2C3=O)cc1
inactive: Potency [1] > 11.4 µM | activity, negative = inhibition [3] -14.9% | Potency [4] > 46 µM | Potency [5] > 9.22 µM | Potency [6] | Potency [10] | Potency [7] | activation [12] 4.84%
active: Potency [9] 0.501 µM | Potency [8] 3.16 µM | Potency [11] 3.98 µM

O=c1c(-c2ccccc2)nc2cnc(N3CCOCC3)nc2n1-c1ccccc1
active: Potency [9] 12.6 µM | Potency [12] 3.16 µM
inactive: Potency [1] > 11.4 µM | Potency [4] > 9.22 µM | Potency [5] > 46 µM | Potency [10] | Potency [7]

CN(C)CCCN1c2ccccc2Sc2ccc3ccccc3c21
active: Potency [8] 1.26 µM
inactive: Potency [1] > 11.4 µM | activity change, negative = inhibition [9] -2.2% [at 2.29 µM] | activity, negative = inhibition [3] 3.27% | Potency [4] > 46 µM | Potency [5] > 9.22 µM | Potency [6] | Potency [10]

OCCN[C@@H]1c2cc(Cl)ccc2-c2c(Cl)cc(Cl)cc21
inactive: Potency [1] > 11.4 µM | activity change, negative = inhibition [2] -8.6% | activity, negative = inhibition [3] 4.1% | Potency [4] > 46 µM | Potency [5] > 9.22 µM | Potency [6] | Potency [10]

COc1ccc(C(=O)[C@H](Br)[C@H](Br)C(=O)O)cc1
inactive: Potency [1] > 11.4 µM | Potency [4] > 46 µM | Potency [5] > 9.22 µM | Potency [6] | Potency [10]
active: Potency [9] 3.98 µM

CCN(CC)CCN1c2ccccc2Sc2ccc3ccccc3c21
active: Potency [9] 3.98 µM | Potency [8] 0.631 µM
inactive: Potency [1] > 11.4 µM | activity, negative = inhibition [3] 4.26% | Potency [4] > 46 µM | Potency [5] > 9.22 µM | Potency [6] | Potency [10]

O=c1c(-c2ccccc2)nc2cnc(N3CCNCC3)nc2n1Cc1ccc(F)cc1
inactive: Potency [1] > 11.4 µM | Potency [4] > 9.22 µM | Potency [5] > 46 µM | Potency [10] | Potency [7]
active: Potency [9] 20 µM

Cc1c(O)c(Br)c(C)c(O)c1Br (tested in a mixture with another compound)
inactive: Potency [1] > 11.4 µM | Potency [4] > 46 µM | Potency [5] > 9.22 µM | Potency [6] | Potency [10]
active: activity change, negative = inhibition [2] -77.8%

Oc1c(Cl)cc(C(c2cc(Cl)c(O)c(Cl)c2)C(c2cc(Cl)c(O)c(Cl)c2)c2cc(Cl)c(O)c(Cl)c2)cc1Cl
inactive: Potency [4] > 46 µM | Potency [5] > 9.22 µM | Potency [6] | Potency [10]
active: Potency [1] 5.75 µM | Potency [9] 0.794 µM | Potency [11] 2.51 µM

FC(F)(F)c1cccc(-c2nc3nc(Cl)c(Cl)nc3[nH]2)c1
inactive: Potency [1] > 11.4 µM | Potency [4] > 46 µM | Potency [5] > 9.22 µM | Potency [6] | Potency [10] | Potency [7]
active: Potency [9] 0.398 µM | Potency [13] 3.98 µM

CC[C@H]1C(=O)OC[C@H]1Cc1cncn1C
inactive: Potency [1] > 11.4 µM | Potency [9] | Potency [6] | Potency [10] | Potency [11]
